Data: PubChem BioAssay AID652017 (The Scripps Research Institute Molecular Screening Center, 2013)
Hit rate of the full screen: of about 370,000 compounds, about 3,800 (1%) were called active. For the sample, actives were picked, then their nearest neighbours and some compounds at random. Values without a mark were called inactive. Cut-off read from the data, not from the text of the source: active = activation above about 7.8%; inactive = the rest.

assay: SMARCA2 (BRM) function activators, primary screen, cell-based, luminescence, high throughput (AID 652017); conditions: MG213 cells, MMTV-luciferase reporter, dexamethasone, overnight; at 9.1 µM; hits give high values;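 note: 0% = vehicle wells and 100% = reference activator wells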

Compound	activation
COc1ccc(N2CC(C(=O)N[C@@H](C)C(=O)N3CCCCC3)CC2=O)cc1 (some centres not stated)	1.33%
COc1ccc(C(CNC(=O)c2ccc(NS(=O)(=O)c3ccc(F)c(C)c3)cc2)N(C)C)cc1 (configuration not stated)	-1.05%
C/C(CC(=O)NC(C)(C)C)=N\NC(=O)c1ccco1	8.95% (active)
CN(C(N)=NC(=O)/C=C/c1ccccc1)C(C#Cc1ccccc1)Cc1ccccc1 (configuration not stated)	-4.38%
O=C(Nc1cccc(Cl)c1)c1cncn1-c1ccc(F)cc1	-2.14%
COc1cccc(C(=O)Nc2cc3c(cc2Br)OCCCO3)c1	11% (active)
CCOC(=O)Cc1cc(=O)[nH]c(/N=C(\N)Nc2ccc(OC)cc2)n1	-2.87%
Cc1ccc(-c2nc(CSCC(=O)NC3CCN(Cc4ccccc4)CC3)c(C)o2)cc1	-3.96%
COc1ccc(C(=O)NC2=NCCS2)c(OC)c1	8.02% (active)
COC(=O)[C@]12C[C@H](CC(=O)NCC34CC5CC(CC(C5)C3)C4)C(=O)N(Cc3ccc(Cl)cc3Cl)C1=C[C@H](COCc1ccccc1)O[C@@H]2C	-1.25%
CN(C)/C=C/C(=O)c1cnc2sccn2c1=O	-3.44%
COC(=O)C1CN(Cc2cn(Cc3ccc(F)cc3)nn2)CCS(=O)(=O)N1Cc1ccc(Cl)cc1 (configuration not stated)	-3.03%
COc1ccc(-c2nc3n(c(=O)c2C#N)CCS3)c(OC)c1	-2.7%
CC(C)CNS(=O)(=O)CC1NCCc2ccccc21 (configuration not stated)	-3.17%
CCOC(=O)C(=O)N(Cc1ccccc1)c1ccccc1C(=O)Nc1cc(OC)ccc1OC	-5.19%
O=C(c1ccccc1)c1ccc(-c2ccccc2C(=O)NC2CCCCN(Cc3ccc(Cl)cc3)C2=O)cc1 (configuration not stated)	-0.95%
Cc1ccc(C2=C/C(=C\c3cccnc3)C(=O)O2)cc1	5.23%
COc1cc(NC(=S)N2CCCC(C)C2)cc(OC)c1OC (configuration not stated)	3.14%
O=C(CC1CCCCC1)NCc1ccccc1	2.93%
COc1ccc(C)cc1S(=O)(=O)N(CC(=O)Nc1cccc([N+](=O)[O-])c1)c1ccc(C)cc1	9.29% (active)
COC(=O)c1ccc(/C=C2/C(=O)Oc3ccccc32)cc1	10.5% (active)
Cc1nc2ccccc2nc(=O)c1NNc1ccc([N+](=O)[O-])cc1	2.04%
O=C(c1cccc(C(F)(F)F)c1)N1CC[C@H]2[C@H](CCCN2Cc2cc(F)cc(F)c2)C1	-1.61%
COc1ncnc2c1ncn2CCCNCCN1CCOCC1	-1.94%

Compound	activation
O=C(CCCCCCCC(=O)N1CCCCC1)N1CCCCC1	-4.31%
C=CCN(C)CC#Cc1ccccc1	0.78%
CC(=O)Nc1ccc(OC[C@@H](O)CN2CCC(C(O)(c3ccccc3)c3ccccc3)CC2)cc1	-1.46%
O=C(Nc1ccccc1)N1CCN(Cc2nc3ccccc3c(=O)[nH]2)CC1	-4.04%
CCc1ccc[n+](-c2nc([O-])sc2C=O)c1	8% (active)
C=CCN(C(=O)[C@@H](CCCC)[C@@H](O)c1ccc(Cl)cc1)c1ccccc1	-3.35%
Cc1ccc(NC(=O)C(=O)NCc2ccco2)c(C)c1	9.32% (active)
O=C(Nc1cccc([N+](=O)[O-])c1)N1CCc2ccccc2C1	12.9% (active)
CC(C)n1c(NCc2c[nH]c3ccccc23)nc2ccccc21	-2.21%
COC(=O)C[C@@H]1CC[C@@H]2[C@@H](COc3ccc(NC(=O)Nc4ccc(F)c(F)c4)cc3C(=O)N2C)O1	-2.75%
Cc1ccc(O)c(CNc2nc3ccccc3n2C)c1	9.3% (active)
COc1ccc(C2C(C(C)=O)=C(O)C(=O)N2c2nccs2)cc1 (configuration not stated)	1.1%
COc1cc(CNCc2ccc(OC)c3ccccc23)cc(OC)c1OC	-2.64%
CC(=O)Cn1ncc(N2CCOCC2)c(Br)c1=O	-2.3%
CCOC(=O)N1CCN(C(=O)C[C@@H]2C(=O)N(CCc3ccc(Cl)cc3)C3=CCCC[C@]32C(=O)OCC)CC1	-1.86%
COc1ccc(S(=O)(=O)NC(C)C(=O)NCc2ccncc2)cc1Cl (configuration not stated)	-1.23%
COc1ccccc1Cn1c(CO)nc2ccccc21	-2.13%
COc1ccc(OCCCC(=O)NCCc2ccccc2)cc1	17.9% (active)
O=C(Nc1ccc(Br)cc1)OCCN1C(=O)CCC12CCC(c1ccccc1)CC2 (configuration not stated)	-0.9%
Cc1ccccc1NC(=O)Cn1nnc(-c2ccccc2F)n1	1.3%
Cc1ccc(/C=N/NC(=O)c2sccc2OCc2ccc(F)cc2)cc1	3.74%
Cc1cc(NS(=O)(=O)c2ccc(NC(=O)CSc3nnc(SCc4ccc(F)cc4)s3)cc2)nc(C)n1	-5.48%
O=C(CSc1nc2ccccc2s1)N=Nc1c(O)[nH]c2ccccc12	-2.44%
